What all share (parameters): scale not given: direction of the effect not stated beside the values
In test [1] the target is Protein translocase subunit SecA (Escherichia coli (strain K12)) (UniProt P10408). The test can be described thus: Assay to Identify E. coli SecA ATPase Inhibitors. The class given is functional. Conditions: 30 µM.
Test [2] addresses T1, Ubiquitin-activating enzyme e1, putative (Leishmania donovani (strain BPK282A1)) (UniProt E9BSI1).
T1 sequence (whole entry): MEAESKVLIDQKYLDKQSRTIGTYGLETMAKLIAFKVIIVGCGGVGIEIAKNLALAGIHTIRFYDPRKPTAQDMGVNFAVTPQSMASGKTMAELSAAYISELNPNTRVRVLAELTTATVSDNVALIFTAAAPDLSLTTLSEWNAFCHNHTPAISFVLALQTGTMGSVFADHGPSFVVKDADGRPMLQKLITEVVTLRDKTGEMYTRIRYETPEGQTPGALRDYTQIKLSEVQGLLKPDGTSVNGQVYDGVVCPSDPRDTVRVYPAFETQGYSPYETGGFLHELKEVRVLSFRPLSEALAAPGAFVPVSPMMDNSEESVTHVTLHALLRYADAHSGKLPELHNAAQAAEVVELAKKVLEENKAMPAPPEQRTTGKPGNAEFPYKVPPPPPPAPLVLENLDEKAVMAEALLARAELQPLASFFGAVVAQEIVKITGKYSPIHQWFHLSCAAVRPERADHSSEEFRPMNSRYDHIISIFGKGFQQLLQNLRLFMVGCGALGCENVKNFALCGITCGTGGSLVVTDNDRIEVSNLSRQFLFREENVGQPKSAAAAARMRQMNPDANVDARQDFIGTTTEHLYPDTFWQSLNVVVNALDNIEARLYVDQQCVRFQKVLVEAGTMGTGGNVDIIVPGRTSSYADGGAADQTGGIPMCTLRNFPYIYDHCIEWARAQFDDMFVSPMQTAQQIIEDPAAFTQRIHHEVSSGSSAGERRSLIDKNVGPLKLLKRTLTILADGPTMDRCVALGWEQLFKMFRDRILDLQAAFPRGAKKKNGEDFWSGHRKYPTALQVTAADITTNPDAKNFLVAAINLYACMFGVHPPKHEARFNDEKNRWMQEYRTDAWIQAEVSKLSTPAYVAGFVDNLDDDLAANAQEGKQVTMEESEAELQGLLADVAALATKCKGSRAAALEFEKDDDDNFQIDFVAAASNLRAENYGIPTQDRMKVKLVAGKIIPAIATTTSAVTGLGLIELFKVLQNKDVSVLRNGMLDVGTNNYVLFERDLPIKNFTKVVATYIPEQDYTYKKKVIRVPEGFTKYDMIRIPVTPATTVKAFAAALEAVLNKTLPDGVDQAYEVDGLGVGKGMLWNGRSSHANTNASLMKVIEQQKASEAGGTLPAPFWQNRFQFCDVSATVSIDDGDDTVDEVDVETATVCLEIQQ
Nature of the test: Leishmania donovani Ubiquitin Activating Enzyme (LdE1). The class given is functional. Conditions: 30 µM.

Test [3] addresses AMP-activated protein kinase, AMPK (Homo sapiens) (UniProt P54646+O43741+P54619+Q9UGJ0+Q9Y478+Q13131+Q9UGI9). Nature of the test: AMP-dependent Kinase enzyme assay. An in vitro enzyme assay that detects ADP turnover that is directly proportional to AMPK activity. This uses naive AMPK that is activated during the assay with MK-8722. The class given is functional. Conditions: 30 µM.

The target in test [4] is Sialic acid-binding Ig-like lectin 9 (Homo sapiens) (UniProt Q9Y336). The test can be described thus: Hs-Siglec9 ALPHAscreen SOP 20170721. Conditions: 10 µM.
Sialic acid-binding Ig-like lectin 9 (Homo sapiens), sequence (Q9Y336 whole entry): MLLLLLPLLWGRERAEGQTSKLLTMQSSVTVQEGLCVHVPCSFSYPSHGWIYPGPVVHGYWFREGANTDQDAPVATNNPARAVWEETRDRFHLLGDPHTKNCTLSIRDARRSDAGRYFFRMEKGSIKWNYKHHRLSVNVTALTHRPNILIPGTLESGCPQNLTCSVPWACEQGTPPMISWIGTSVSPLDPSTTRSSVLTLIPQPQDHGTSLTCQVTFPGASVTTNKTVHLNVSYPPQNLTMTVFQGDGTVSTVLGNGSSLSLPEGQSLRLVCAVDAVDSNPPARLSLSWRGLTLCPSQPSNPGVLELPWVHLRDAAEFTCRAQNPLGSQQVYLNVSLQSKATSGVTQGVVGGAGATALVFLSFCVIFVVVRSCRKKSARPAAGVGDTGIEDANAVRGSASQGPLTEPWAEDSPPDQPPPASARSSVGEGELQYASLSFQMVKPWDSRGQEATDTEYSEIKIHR
Test [5] relates to Trypanosoma cruzi. The test can be described thus: Trypanosoma cruzi phosphomannomutase and mannose-1-phosphate guanylyltransferase assay. The note with it: 10 µM. Type of test: functional.
The target in test [6] is T2, Arginase-2, mitochondrial (Homo sapiens) (UniProt P78540).
T2 sequence (whole entry): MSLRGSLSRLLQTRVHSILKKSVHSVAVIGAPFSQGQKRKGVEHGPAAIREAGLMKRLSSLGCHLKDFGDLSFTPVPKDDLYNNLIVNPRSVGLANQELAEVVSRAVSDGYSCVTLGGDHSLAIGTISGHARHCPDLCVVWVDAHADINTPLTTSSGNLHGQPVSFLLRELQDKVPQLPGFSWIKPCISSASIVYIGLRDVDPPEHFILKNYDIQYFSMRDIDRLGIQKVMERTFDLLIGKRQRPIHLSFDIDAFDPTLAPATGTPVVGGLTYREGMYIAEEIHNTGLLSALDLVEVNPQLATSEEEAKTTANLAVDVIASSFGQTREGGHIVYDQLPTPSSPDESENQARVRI
The test can be described thus: in vitro enzyme assay to detect the production of urea directly proportional to the activity of Arginase II. Also: in the data most compounds retested in dose-response had high values. The class given is functional. Conditions: 33.3 µM.

The target in test [7] is T3, Proteasome subunit beta (Trypanosoma cruzi) (UniProt O96673).
T3 sequence (whole entry): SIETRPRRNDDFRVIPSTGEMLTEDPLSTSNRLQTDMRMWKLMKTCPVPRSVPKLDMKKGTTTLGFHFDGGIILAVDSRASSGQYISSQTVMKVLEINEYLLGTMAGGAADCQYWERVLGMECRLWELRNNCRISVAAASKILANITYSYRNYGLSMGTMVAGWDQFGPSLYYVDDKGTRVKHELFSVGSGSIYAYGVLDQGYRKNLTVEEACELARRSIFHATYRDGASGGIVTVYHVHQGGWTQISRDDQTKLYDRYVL
Nature of the test: Trypanosoma cruzi proteasome chymotrypsin-like activity (TcProtChymo) assay. Also: in the data most compounds retested in dose-response had high values. Type of test: functional. Conditions: 9.37 µM.

The species entered for test [8] is Homo sapiens. Nature of the test: To identify inhibition of the IFN signalling (Jak-Stat) pathway via expression of an eGFP reporter gene under the control of an IFN-stimulated response element (ISRE) containing MxA promoter. The class given is functional. Conditions: 30 µM.
Test [9] concerns the target T4, Tyrosyl-tRNA synthetase, putative (Trypanosoma cruzi (strain CL Brener)) (UniProt Q4DSP6).
T4 sequence (whole entry): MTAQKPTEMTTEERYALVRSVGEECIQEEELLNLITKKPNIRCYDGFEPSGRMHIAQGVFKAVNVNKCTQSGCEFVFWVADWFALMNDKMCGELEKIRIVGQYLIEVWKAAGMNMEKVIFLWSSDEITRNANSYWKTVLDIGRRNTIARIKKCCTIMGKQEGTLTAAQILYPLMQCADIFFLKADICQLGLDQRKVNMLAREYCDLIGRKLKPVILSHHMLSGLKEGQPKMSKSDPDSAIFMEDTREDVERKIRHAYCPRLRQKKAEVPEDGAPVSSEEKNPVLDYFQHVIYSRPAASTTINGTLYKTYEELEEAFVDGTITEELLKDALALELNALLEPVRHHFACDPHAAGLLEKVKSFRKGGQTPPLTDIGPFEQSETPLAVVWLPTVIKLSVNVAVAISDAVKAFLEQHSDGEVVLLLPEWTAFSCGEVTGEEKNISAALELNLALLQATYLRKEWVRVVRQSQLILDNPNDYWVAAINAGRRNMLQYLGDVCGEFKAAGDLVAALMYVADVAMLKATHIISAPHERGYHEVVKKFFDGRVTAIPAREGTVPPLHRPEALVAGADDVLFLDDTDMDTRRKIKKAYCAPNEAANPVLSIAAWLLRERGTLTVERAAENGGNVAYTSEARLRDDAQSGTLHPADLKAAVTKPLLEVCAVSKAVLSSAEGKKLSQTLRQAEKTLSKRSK
Nature of the test: Trypanosoma cruzi tyrosyl tRNA synthetase (TcYRS) _High Tyrosine SOP. Also: in the data most compounds retested in dose-response had high values. The class given is functional. Conditions: 30 µM.

Test [10] concerns the target T4, Tyrosyl-tRNA synthetase, putative (Trypanosoma cruzi (strain CL Brener)). Nature of the test: Trypanosoma cruzi tyrosyl tRNA synthetase (TcYRS) SOP. Type of test: functional. Conditions: 30 µM.
Test [11] has as its target Chromo domain-containing protein 1 (Saccharomyces cerevisiae (strain ATCC 204508 / S288c) (Baker's yeast)) (UniProt P32657). The test can be described thus: ScCHD-1 Enzyme Inhibition Assay. Also: in the data most compounds retested in dose-response had high values. Type of test: functional. Conditions: 30 µM.

Each structure is given as a SMILES string. For some of these results: Measured potencies and affinities stand elsewhere.

Chromo domain-containing protein 1 (Saccharomyces cerevisiae (strain ATCC 204508 / S288c) (Baker's yeast)), sequence (P32657 whole entry, the tested form may be a part): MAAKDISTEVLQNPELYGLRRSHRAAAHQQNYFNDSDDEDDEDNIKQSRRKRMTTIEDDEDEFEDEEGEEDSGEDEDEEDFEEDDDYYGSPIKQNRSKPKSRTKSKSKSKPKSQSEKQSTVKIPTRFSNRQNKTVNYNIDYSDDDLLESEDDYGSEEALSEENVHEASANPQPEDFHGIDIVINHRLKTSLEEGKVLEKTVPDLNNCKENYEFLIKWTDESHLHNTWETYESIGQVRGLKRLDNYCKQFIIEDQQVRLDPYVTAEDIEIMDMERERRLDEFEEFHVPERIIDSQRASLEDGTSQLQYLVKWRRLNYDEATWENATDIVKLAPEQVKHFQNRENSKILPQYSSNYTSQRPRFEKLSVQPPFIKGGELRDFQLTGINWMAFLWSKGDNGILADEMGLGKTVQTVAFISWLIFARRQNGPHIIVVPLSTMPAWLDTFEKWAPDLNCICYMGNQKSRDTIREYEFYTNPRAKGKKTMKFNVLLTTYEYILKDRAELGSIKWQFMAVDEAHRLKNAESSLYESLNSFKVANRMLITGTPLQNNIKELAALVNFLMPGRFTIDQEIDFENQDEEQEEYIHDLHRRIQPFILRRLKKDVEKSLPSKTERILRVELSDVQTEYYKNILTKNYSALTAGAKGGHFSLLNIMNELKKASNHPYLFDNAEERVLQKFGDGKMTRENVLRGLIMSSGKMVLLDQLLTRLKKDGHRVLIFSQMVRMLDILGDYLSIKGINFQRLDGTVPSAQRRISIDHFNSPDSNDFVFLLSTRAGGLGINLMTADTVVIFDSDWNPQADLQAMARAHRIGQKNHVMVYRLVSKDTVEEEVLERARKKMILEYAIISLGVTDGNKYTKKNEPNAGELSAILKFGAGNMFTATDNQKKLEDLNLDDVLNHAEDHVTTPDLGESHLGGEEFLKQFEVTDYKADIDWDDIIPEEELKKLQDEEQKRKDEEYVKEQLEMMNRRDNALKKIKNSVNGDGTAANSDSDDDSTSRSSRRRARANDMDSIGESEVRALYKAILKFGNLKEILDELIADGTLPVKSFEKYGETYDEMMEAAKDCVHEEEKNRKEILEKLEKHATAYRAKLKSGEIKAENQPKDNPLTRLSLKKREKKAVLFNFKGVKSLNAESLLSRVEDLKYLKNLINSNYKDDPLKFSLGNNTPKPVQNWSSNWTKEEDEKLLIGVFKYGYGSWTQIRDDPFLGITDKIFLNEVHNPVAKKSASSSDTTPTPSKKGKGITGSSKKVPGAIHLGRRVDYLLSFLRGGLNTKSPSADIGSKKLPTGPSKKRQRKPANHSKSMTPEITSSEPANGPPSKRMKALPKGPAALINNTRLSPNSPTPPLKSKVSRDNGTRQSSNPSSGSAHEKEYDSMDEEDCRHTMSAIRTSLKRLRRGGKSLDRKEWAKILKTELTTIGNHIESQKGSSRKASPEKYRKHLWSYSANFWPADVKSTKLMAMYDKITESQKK
Protein translocase subunit SecA (Escherichia coli (strain K12)), sequence (P10408 whole entry): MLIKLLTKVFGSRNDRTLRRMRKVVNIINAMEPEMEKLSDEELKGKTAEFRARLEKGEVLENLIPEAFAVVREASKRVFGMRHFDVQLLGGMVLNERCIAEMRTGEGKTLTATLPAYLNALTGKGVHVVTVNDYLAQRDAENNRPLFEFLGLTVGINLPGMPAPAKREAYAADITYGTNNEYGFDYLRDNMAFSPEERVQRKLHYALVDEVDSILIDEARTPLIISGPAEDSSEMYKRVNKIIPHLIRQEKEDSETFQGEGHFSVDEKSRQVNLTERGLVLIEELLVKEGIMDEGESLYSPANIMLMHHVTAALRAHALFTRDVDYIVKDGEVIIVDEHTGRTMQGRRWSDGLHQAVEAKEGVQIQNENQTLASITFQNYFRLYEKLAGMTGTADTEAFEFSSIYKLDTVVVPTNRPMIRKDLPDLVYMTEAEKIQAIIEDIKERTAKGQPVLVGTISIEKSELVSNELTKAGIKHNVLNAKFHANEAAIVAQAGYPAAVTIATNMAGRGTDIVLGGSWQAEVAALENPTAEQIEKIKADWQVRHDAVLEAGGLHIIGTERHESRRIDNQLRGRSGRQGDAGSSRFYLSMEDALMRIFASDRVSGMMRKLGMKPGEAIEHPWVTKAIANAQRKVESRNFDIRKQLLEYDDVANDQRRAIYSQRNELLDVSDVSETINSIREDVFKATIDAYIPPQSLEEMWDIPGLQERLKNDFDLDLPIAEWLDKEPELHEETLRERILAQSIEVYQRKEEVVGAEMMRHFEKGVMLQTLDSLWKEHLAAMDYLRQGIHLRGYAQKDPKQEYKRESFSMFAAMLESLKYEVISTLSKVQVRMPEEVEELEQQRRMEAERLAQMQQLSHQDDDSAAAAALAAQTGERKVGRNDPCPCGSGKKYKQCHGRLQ

Consider `COc1ccc(C2CC(=O)Oc3cc(C)[nH]c(=O)c32)cc1` (stereo not drawn), for which the Percent Effect was -5.52% in test [1]; 6.67% in test [2]; 5.42% in test [3]; 2.83% in test [4]; 4.13% in [5]; -0.528% in [6]. The Percent Effect in test [7] is 11.1%; in test [8], 3.33%; in test [9] it was 2.12%; in [10], 5.13%; in [11], -1.69%.

With `COc1cc(C(=O)N2CCCC(CNS(C)(=O)=O)C2)cc(OC)c1C` (stereo not drawn), the Percent Effect was -5.54% in test [1]; 13.5% in test [2]; 77.8% in test [3]; -1.48% in test [4]; 2.74% in test [5]; 0.802% in test [6]. The Percent Effect in [7] was 1.26%; in test [8], 11%; in test [9], 7.39%; in test [10], 16.1%; in [11], -4.09%.

In the case of `Cc1ccc2c(c1)CCC21CCN(C(=O)CO)CC1`, the Percent Effect is -2.81% in [1]; 5.2% in [2]; -0.185% in [3]; 17.2% in [4]; 6.79% in [5]; -20.7% in test [6]. The Percent Effect in test [7] is 12.8%; in test [8] it was 15.4%; in [9], 4.3%; in [10] it was 6.17%; in [11], -7.19%.

Turning to `CN(C)C(=O)N1Cc2nnn(C)c2C(COCC2CC2)C1` (stereo not drawn), the Percent Effect in test [1] is 1.21%; in test [2], -21.9%; in [3] it was -4.36%; in [4], 0.0741%; in [5], 4.96%; in test [6] it was 2%. Also, the Percent Effect was 6.76% in [7]; -7.39% in test [8]; 2.08% in test [9]; 6.17% in test [10]; -1.7% in [11].

On to `Cc1nn(CCn2ccnc2-c2cc3n(n2)CCCNC3)c(C)c1Cl`, for which the Percent Effect is -4.62% in test [1]; 21.3% in test [2]; -6.15% in [3]; 20.4% in test [4]; 5.75% in test [5]; 6.25% in test [6]. In addition, the Percent Effect in test [7] is 16.9%; in test [8], 21.8%; in [9], 7.1%; in [10] it was 23.5%; in [11] it was -7.41%.

For `O=C(c1cccc(NCCO)c1)N1CCOCC1`, the Percent Effect is 0.755% in test [1]; 13% in test [2]; -9.18% in test [3]; 2.34% in test [4]; -2.46% in test [5]; -5.52% in [6]. Also, the Percent Effect was 19.3% in [7]; 28.8% in test [8]; 2.15% in [9]; 11.1% in test [10]; -2.11% in [11].

As to `CCC[C@@H]1CN(S(=O)(=O)c2ccc(C)c(F)c2)C[C@H]1N(C)C`, the Percent Effect in test [1] is -4.83%; in test [2], 2.67%; in test [3], -4.64%; in test [4], -1.02%; in test [5], -8.86%; in [6], 2.08%. The Percent Effect in [7] is 16.2%; in test [8], 3.61%; in [9] it was 1.64%; in [10], 6.17%; in test [11], -7.9%.

As to `COCCOc1ncccc1C(=O)Nc1ccc(-n2cncn2)c(F)c1`, the Percent Effect in test [1] was -2.86%; in [2] it was 10.5%; in test [3] it was 0.415%; in [4] it was 9.57%; in test [5], 0%; in [6] it was 0%. For the same compound, the Percent Effect in test [7] was 17.5%; in test [8], -26.4%; in test [9] it was 7.35%; in [10], 12.2%; in test [11] it was -9.99%.

(Values after ChEMBL document CHEMBL3988442, “University of Dundee, Small-Polar-MMV Screening Library” (2021).)
